Results reported in PubChem BioAssay AID1347418 (Sanford-Burnham Center for Chemical Genomics, 2020).
Screen size: about 1,300 compounds; about 750 (58%) were called active. This is one part of the list. Values without a mark were called inactive.

molecular target: Sulfhydryl oxidase 1 (Homo sapiens) (UniProt O00391); assay: inhibition of human sulfhydryl oxidase QSOX1 – biochemical, ROS-Glo H2O2 luminescence, HTS, primary screen (AID 1347418); conditions: recombinant QSOX1, ROS-Glo H2O2 luminescence, at 12.5 µM, hits give high values; active = any value above zero unless noted
Sequence (O00391 whole entry, looked up): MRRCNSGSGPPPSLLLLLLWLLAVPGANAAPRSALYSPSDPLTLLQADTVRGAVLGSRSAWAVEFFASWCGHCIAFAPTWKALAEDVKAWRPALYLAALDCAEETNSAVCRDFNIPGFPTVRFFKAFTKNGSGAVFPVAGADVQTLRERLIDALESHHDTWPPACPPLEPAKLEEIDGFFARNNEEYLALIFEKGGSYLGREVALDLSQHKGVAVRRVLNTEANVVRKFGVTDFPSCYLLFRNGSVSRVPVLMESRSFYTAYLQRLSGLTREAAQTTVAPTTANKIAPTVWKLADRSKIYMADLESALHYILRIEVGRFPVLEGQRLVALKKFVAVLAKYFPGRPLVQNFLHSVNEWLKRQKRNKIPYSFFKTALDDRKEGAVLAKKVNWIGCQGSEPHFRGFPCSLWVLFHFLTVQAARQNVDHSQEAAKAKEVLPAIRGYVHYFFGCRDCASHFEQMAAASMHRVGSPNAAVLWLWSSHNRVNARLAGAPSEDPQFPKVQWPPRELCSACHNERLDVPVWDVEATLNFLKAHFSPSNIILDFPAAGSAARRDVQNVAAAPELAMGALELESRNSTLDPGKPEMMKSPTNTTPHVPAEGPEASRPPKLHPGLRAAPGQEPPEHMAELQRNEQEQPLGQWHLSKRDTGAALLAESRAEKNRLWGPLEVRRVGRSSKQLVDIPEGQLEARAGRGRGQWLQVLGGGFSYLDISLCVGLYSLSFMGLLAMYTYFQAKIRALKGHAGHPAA

| Compound | inhibition |
| --- | --- |
| CC[C@@H](CO)NC(=O)[C@@H]1C=C2c3cccc4[nH]cc(c34)C[C@H]2N(C)C1 | 6.3% [setting not given] (active) |
| OC1CCCCC1N1CCC(c2ccccc2)CC1 (configuration not stated) | -0.9% [setting not given] |
| Cc1cccc(C)c1NC1=NCCCS1 | 0.2% [setting not given] (active) |
| CC(=O)c1c(O)c(C)c(O)c(Cc2c(O)c3c(c(C(=O)/C=C/c4ccccc4)c2O)OC(C)(C)C=C3)c1O | 0.8% (active) |
| CCOC(=O)c1ncn2c1[C@@H]1CCCN1C(=O)c1cc(OC)ccc1-2 | 3.1% (active) |
| O=C1NCN(c2ccccc2)C12CCN(CC1COc3ccccc3O1)CC2 (configuration not stated) | -3.1% |
| CN1CCc2cc(O)cc3c2[C@H]1Cc1ccc(O)c(O)c1-3 | 25.4% (active) |
| NC(C(=O)O)c1cc(=O)[nH]o1 (configuration not stated) | -2.4% |
| CCCN1CCc2cc(O)cc3c2[C@H]1Cc1ccc(O)c(O)c1-3 | 29.9% (active) |
| Cc1ncsc1CCCl | 4.8% (active) |
| CN1C2CCC1CC(OC(=O)c1cc(Cl)cc(Cl)c1)C2 (configuration not stated) | -0.7% |
| CCCN1CCO[C@@H]2c3cc(O)ccc3OC[C@H]21 | 4.3% (active) |
| O=P1(N(CCCl)CCCl)NCCCO1 (configuration not stated) | 4.8% (active) |
| NC(=O)COc1c(F)cc(SCCNS(=O)(=O)c2ccccc2)cc1F | 4% (active) |
| C=CCN1CC[C@]23CCCCC2[C@H]1Cc1ccc(O)cc13 (some centres not stated) | 4.2% [setting not given] (active) |
| CC(N)c1cccc(Cl)c1Cl (configuration not stated) | 6.2% (active) |
| CN1C(=O)CCS(=O)(=O)C1c1ccc(Cl)cc1 (configuration not stated) | 4.6% (active) |
| CNCC(O)c1ccc(O)cc1 (configuration not stated) | 2.1% [setting not given] (active) |
| O=C(O)c1cc[c]([Hg][Cl])cc1 | -7.7% |

| Compound | inhibition |
| --- | --- |
| Cn1c(CCCC(=O)O)nc2cc(N(CCCl)CCCl)ccc21 | 33.3% (active) |
| CC12CCC3C(CCC4=C(O)C(=O)CCC43C)C1CCC2=O (configuration not stated) | 0.2% [setting not given] (active) |
| CCCN1CC[C@@H]2c3cc(O)ccc3CC[C@@H]21 | -5.9% |
| CC[C@@H](C(N)=O)N1CCCC1=O | -2.6% [setting not given] |
| N#CC(=Cc1ccc(O)c(O)c1)C(N)=S | 26.9% (active) |
| O=C1/C(=C/c2ccccc2)C[C@@]2(O)[C@H]3Cc4ccc(O)c5c4[C@@]2(CCN3CC2CC2)[C@H]1O5 | -0.8% [setting not given] |
| COc1ccc(CNC(=O)/C=C/c2ccc3[nH]cc(CCN(C)C)c3c2)cc1 | 1.8% [setting not given] (active) |
| CO[C@H]1CC=C2CCN3CCC4=C(CC(=O)OC4)[C@]23C1 | 0.6% (active) |
| Cc1o[nH]c(=O)c1CC(N)C(=O)O (configuration not stated) | 4.2% (active) |
| Ic1ccccc1CNC1C2CCN(CC2)C1C(c1ccccc1)c1ccccc1 (configuration not stated) | -6.2% |
| CN1CCc2cccc(Cl)c2CC1 | -4.5% |
| N[C@@]1(C(=O)O)CC[C@@H](C(=O)O)C1 | -1.7% |
| NCC(CC(=O)O)c1ccc(Cl)cc1 (configuration not stated) | 1.1% [setting not given] (active) |
| CCCCCCCCCCCCCC(=O)O[C@@H]1[C@@H](C)[C@@]2(O)[C@@H](C=C(CO)C[C@@]3(O)C(=O)C(C)=C[C@@H]23)C2C(C)(C)[C@@]21OC(C)=O (some centres not stated) | 1.1% (active) |
| CC1=NN=C(c2ccc(N)cc2)c2cc3c(cc2C1)OCO3 | 10.6% (active) |
| c1ccc2sc(C3(N4CCCCC4)CCCCC3)cc2c1 | 0.2% (active) |
| N[C@@H](CCl)C(=O)O | -3.4% |
| O=C(O)[C@@H]1CCN1 | 9.3% (active) |
